LYPLA2 inh: blocks human lysophospholipase 2, a PME1 counter-screen. recombinant LYPLA2, FP-Rh probe fluorescence polarization. inhibition, % at 5.9 µM. actives 0.38% (n = 320,000);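 active = inhibition above the screen-wide mean plus 3 SD, limit set per campaign, cut at about 26% in these data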
Target sequence (O95372 whole entry, looked up): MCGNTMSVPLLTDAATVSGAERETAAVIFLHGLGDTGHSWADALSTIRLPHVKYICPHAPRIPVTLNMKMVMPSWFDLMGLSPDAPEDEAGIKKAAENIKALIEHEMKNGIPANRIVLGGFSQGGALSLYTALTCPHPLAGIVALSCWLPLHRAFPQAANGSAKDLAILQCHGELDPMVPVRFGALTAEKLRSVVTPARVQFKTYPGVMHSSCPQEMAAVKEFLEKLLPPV
PREPL inhibitor: inhibitors of human prolyl oligopeptidase-like enzyme PREPL. actives 0.68% (n = 320,000). AID 2751. Q4J6C6. recombinant PREPL, fluorescence polarization activity-based probe. inhibition, % at 5.96 µM
LYPLA1 counter: LYPLA1 (human) inhibition in PME1 counter-screen. recombinant LYPLA1, FP-Rh probe fluorescence polarization. actives 0.16% (n = 320,000). inhibition, % at 5.9 µM;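 active = inhibition above the mean of all tested compounds plus 3 SD, set per campaign, cut at about 14% in these data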;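 also: inhibitors block serine hydrolase probe labeling of LYPLA1 so polarization falls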
Target sequence (O75608 whole entry, looked up): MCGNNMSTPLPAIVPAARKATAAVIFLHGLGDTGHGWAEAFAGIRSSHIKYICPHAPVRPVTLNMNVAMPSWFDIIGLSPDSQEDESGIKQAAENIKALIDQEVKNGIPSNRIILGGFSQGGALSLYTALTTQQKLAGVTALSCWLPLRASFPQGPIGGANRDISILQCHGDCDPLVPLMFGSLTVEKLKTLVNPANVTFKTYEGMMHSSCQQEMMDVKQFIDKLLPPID
Rin1 Abl inh: inhibitors of human Rin1-Abl protein interaction | P00519+Q13671 | TR-FRET Rin1/Abl binding, biochemical | inhibition, % at 7.35 µM | actives 0.4% (n = 360,000); in the data active = inhibition above about 5%, passing the limit was not always enough
Hck-Nef inh: human Hck-Nef kinase inhibition. P08631. Recombinant Hck-YEEI plus Nef, Z-Lyte FRET kinase assay. inhibition, % at 20 µM. actives 0.68% (n = 220,000). AID 463187;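 active = Hck-Nef kinase inhibition above about 50%, limit read from the data; inactive = inhibition below that limit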
p97 inhibitor: blocks human p97 ATPase activity; recombinant p97 ATPase, Kinase-Glo ATP luminescence, 3 h; inhibition, % at 8 µM; actives 0.42% (n = 220,000); AID 1481; in the data active = inhibition above about 15%
PREPL confirm: human PREPL inhibition, confirmation; inhibition, % at 5.96 µM; actives 67% (n = 2,000); shares compounds with PREPL inhibitor; recombinant PREPL, fluorescence polarization activity probe; AID 2803
A number is an active result. A selection: hits, their analogues and other compounds. The true share with any hit is near 1.7%. Rule as the data show it, unless noted: active = inhibition above about 43%; inactive = the rest.

Screening CN(CC(=O)Nc1ccccc1Cl)C(=O)c1cccc(S(=O)(=O)N2CCN(Cc3ccccc3)CC2)c1 returned LYPLA2 inh inactive, PREPL inhibitor 67.4, LYPLA1 counter inactive, Rin1 Abl inh inactive and PREPL confirm 70.3.
`COc1ccc(/C=C2\NC(=O)C(C=NCc3ccccc3)=C2O)cc1` gave LYPLA2 inh inactive, PREPL inhibitor inactive, LYPLA1 counter inactive, Rin1 Abl inh inactive, Hck-Nef inh inactive and p97 inhibitor inactive.
Screening CCn1c(C)nc2cc(C(=O)N/N=C/c3cccc(O)c3O)ccc21 returned LYPLA2 inh inactive, PREPL inhibitor 44.6, LYPLA1 counter inactive, Rin1 Abl inh inactive, Hck-Nef inh inactive, p97 inhibitor inactive and PREPL confirm inactive.
Screening Cc1ccc(C(=O)NCC#N)cc1 returned LYPLA2 inh inactive, PREPL inhibitor inactive, LYPLA1 counter inactive, Rin1 Abl inh inactive, Hck-Nef inh inactive and p97 inhibitor inactive.
Screening Cc1ccc(SCC(=O)Nc2ccc(N3CCOCC3)cc2)cc1C returned LYPLA2 inh inactive, PREPL inhibitor 44.1, LYPLA1 counter inactive, Rin1 Abl inh inactive and PREPL confirm inactive.
O=C(CSc1ccccc1F)NNC(=O)c1ccncc1 was read as LYPLA2 inh inactive, PREPL inhibitor inactive, LYPLA1 counter inactive and Rin1 Abl inh inactive.
CCCc1cc(=O)[nH]c(SCC(=O)Nc2c(C)n(C)n(-c3ccccc3)c2=O)n1 was read as PREPL inhibitor inactive and Rin1 Abl inh inactive.
CCOC(=O)c1ccc(S(=O)(=O)N2CCN(CC(O)COc3cccc(C(C)=O)c3)CC2)cc1 (stereo not given) was read as Rin1 Abl inh inactive.
`Cc1ccc(C2CC(c3cccc(Cl)c3)n3nc(N)nc3N2)cc1` (stereo not given) gave LYPLA2 inh inactive, PREPL inhibitor 51.0, LYPLA1 counter inactive, Rin1 Abl inh inactive, Hck-Nef inh inactive, p97 inhibitor inactive and PREPL confirm 51.5.
Screening Nc1c(C(=O)NCCN2CCOCC2)c2nc3ccccc3nc2n1-c1cccc(F)c1 returned LYPLA2 inh inactive, PREPL inhibitor inactive, LYPLA1 counter inactive, Rin1 Abl inh inactive, Hck-Nef inh inactive and p97 inhibitor inactive.
Screening C[C@H]1CN([C@@H](C)CO)C(=O)c2cc(NC(=O)Nc3cccc4ccccc34)ccc2O[C@@H]1CN(C)Cc1ccc(-c2ccccc2)cc1 returned PREPL inhibitor 47.8, Rin1 Abl inh inactive and PREPL confirm 44.6.
For CN(C)c1ccc(CN(C(=O)/C=C/c2ccccc2Cl)C2CCS(=O)(=O)C2)cc1 (stereo not given) the results were LYPLA2 inh inactive, PREPL inhibitor 49.9, LYPLA1 counter inactive, Rin1 Abl inh inactive, Hck-Nef inh inactive, p97 inhibitor inactive and PREPL confirm 48.5.
Screening Cc1cccc(C2CC(c3ccc(F)cc3)Nc3nc(N)nn32)c1 (stereo not given) returned LYPLA2 inh inactive, PREPL inhibitor 50.9, LYPLA1 counter inactive, Rin1 Abl inh inactive, Hck-Nef inh inactive and PREPL confirm 55.0.
CCN(CC)CCCC(C)NC(=O)c1c(NC(=O)c2ccccc2)sc2c1CCCC2 (stereo not given) was read as LYPLA2 inh inactive, PREPL inhibitor 46.0, LYPLA1 counter inactive, Rin1 Abl inh inactive and PREPL confirm inactive.
For C[C@H](CO)N1C[C@H](C)[C@@H](CN(C)S(=O)(=O)c2ccc(F)cc2)Oc2c(NC(=O)Cc3ccccc3)cccc2C1=O the results were PREPL inhibitor 43.9, Rin1 Abl inh inactive and PREPL confirm inactive.
`C[C@@H]1CN([C@@H](C)CO)C(=O)c2cccc(NC(=O)Nc3ccc(F)cc3)c2O[C@@H]1CN(C)Cc1ccc(Oc2ccccc2)cc1` gave PREPL inhibitor inactive and Rin1 Abl inh inactive.
Screening O=C(CCc1ccccc1)NC1CCS(=O)(=O)C1 (stereo not given) returned Rin1 Abl inh inactive.
O=c1cc(-c2ccc(O)c(O)c2)oc2cc(O[C@@H]3O[C@H](CO)[C@@H](O)[C@H](O)[C@H]3O)cc(O)c12 was read as PREPL inhibitor 73.3, Rin1 Abl inh 24.0 and PREPL confirm 59.8.
For COc1cccc(C2=CC(c3ccccc3)n3nnnc3N2)c1 (stereo not given) the results were LYPLA2 inh inactive, PREPL inhibitor inactive, LYPLA1 counter inactive, Rin1 Abl inh inactive, Hck-Nef inh inactive and p97 inhibitor inactive.
Screening Cc1cccc(OCC(=O)Nc2ccc(N3CCN(C(=O)c4ccccc4)CC3)cc2)c1C returned LYPLA2 inh inactive, PREPL inhibitor 53, LYPLA1 counter inactive, Rin1 Abl inh inactive and PREPL confirm 54.
Screening Cc1cc(C)cc(OCC(=O)OC(C)C(=O)Nc2c(C)n(C)n(-c3ccccc3)c2=O)c1 (stereo not given) returned LYPLA2 inh inactive, PREPL inhibitor inactive, LYPLA1 counter inactive and Rin1 Abl inh inactive.
Screening O=C(Cn1ccc(NC(=O)OCc2ccccc2)nc1=O)NCCN1CCOCC1 returned LYPLA2 inh inactive, PREPL inhibitor inactive, LYPLA1 counter inactive and Rin1 Abl inh inactive.
For C#CCOCCOCCOCCNc1nc(N2CCN(C(=O)CCCCCCCCCCNC(=O)[C@@H](CCSC)n3cc(CCO)nn3)CC2)nc(N2CCN(C(=O)CCCCCCCCCCNC(=O)[C@H](CCC(=O)O)n3cc(CCCCCN)nn3)CC2)n1 the results were LYPLA2 inh inactive, PREPL inhibitor inactive, LYPLA1 counter inactive and Rin1 Abl inh inactive.
Screening Cc1cc(NCc2ccccn2)n2ncc(-c3ccc(Cl)cc3)c2n1 returned LYPLA2 inh inactive, PREPL inhibitor 48.5, LYPLA1 counter inactive, Rin1 Abl inh inactive, Hck-Nef inh inactive, p97 inhibitor inactive and PREPL confirm inactive.
CCn1c(SCC(=O)N2CCc3ccccc3C2)nc2sc(C)c(C)c2c1=O was read as LYPLA2 inh inactive, PREPL inhibitor 44.4, LYPLA1 counter inactive, Rin1 Abl inh inactive, Hck-Nef inh inactive, p97 inhibitor inactive and PREPL confirm inactive.
For Cc1ccc(OCc2cc(C(=O)N(C)CCc3ccccn3)no2)cn1 the results were LYPLA2 inh inactive, PREPL inhibitor inactive, LYPLA1 counter inactive and Rin1 Abl inh inactive.
Screening O=C(COC(=O)Cc1c[nH]c2ccccc12)Nc1ccc(Cl)cc1 returned Rin1 Abl inh inactive.
For CCOc1ccc(-c2c(C(=O)N/N=C(\C)c3ccncc3)nnn2-c2nonc2N)cc1 the results were LYPLA2 inh inactive, PREPL inhibitor inactive, LYPLA1 counter inactive and Rin1 Abl inh inactive.
`COc1ccc(NC(=O)C2CCCN(S(=O)(=O)c3c(C)[nH]c(=O)[nH]c3=O)C2)cc1OC` (stereo not given) gave LYPLA2 inh inactive, PREPL inhibitor inactive, LYPLA1 counter inactive, Rin1 Abl inh inactive, Hck-Nef inh inactive and p97 inhibitor inactive.
For COc1cc(-c2nc3c[n+](CC(=O)c4ccccc4)ccc3n2C)cc(OC)c1OC the results were LYPLA2 inh inactive, PREPL inhibitor 52.7, LYPLA1 counter inactive, Rin1 Abl inh inactive, Hck-Nef inh inactive, p97 inhibitor inactive and PREPL confirm inactive.

Assay outcomes (PubChem)
